Measurements published in PubChem BioAssay AID1619 (SRMLSC, 2009).
Hit rate of the full screen: of about 220,000 compounds, about 830 (0.38%) were called active.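 How the source made its calls: active means compound inhibiting the enzyme by more than half at any dose during confirmatory dose-response retesting; inconclusive means strong single-dose inhibitors picked by rank but not retested; inactive means the rest.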 The list is a sample of the results. Measured potencies and affinities stand elsewhere.

These molecules were tested against Leucine aminopeptidase (Plasmodium falciparum (isolate 3D7)) (UniProt Q8IL11) (assay: P. falciparum M17LAP inhibitors, primary screen, biochemical, fluorogenic H-Leu-NHMec substrate, 1536-well (AID 1619;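 further: plate controls were full reaction with DMSO carrier for no effect and no enzyme background for full effect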)). Conditions: recombinant M17LAP, H-Leu-NHMec fluorogenic kinetic assay; at 30 µM; stronger effect = higher value.
Leucine aminopeptidase (Plasmodium falciparum (isolate 3D7)), sequence (Q8IL11 whole entry, looked up): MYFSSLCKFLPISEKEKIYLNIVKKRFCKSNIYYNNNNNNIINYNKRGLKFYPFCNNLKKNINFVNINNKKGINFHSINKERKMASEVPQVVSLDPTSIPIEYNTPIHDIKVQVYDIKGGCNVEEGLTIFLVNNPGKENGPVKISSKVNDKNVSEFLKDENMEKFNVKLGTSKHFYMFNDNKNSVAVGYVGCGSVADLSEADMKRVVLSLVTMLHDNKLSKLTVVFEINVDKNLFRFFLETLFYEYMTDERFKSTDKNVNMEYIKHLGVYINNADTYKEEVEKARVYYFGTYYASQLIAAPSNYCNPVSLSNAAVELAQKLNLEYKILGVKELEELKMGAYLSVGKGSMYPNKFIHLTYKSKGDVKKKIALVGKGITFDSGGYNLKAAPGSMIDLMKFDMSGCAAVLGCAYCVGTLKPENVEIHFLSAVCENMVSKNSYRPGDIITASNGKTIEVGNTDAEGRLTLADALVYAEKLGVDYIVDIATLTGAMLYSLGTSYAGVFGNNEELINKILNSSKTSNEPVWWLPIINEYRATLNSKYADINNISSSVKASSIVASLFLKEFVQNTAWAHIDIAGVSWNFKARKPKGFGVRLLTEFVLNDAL

inhibition, inactive:
O=C(Cc1cn(Cc2cccc(Cl)c2)c2ccccc12)N1CCCCCC1 -20.4%
O=c1c2c3c(sc2nc2sc(CN4CCCCC4)cn12)CCCC3 -6.38%
N#Cc1c(NC(=O)C2CCCO2)sc2c1CCCCC2 (stereo not given) -2.74%
N#Cc1c(NC(=O)CCC(=O)O)sc2c1CCCCC2 34.4%
N#Cc1c(NC(=O)C2CCCO2)sc2c1CCCCCC2 (stereo not given) 13.1%
CC1CCc2sc(NC(=S)NC(=O)c3ccccc3)c(C#N)c2C1 (stereo not given) -12%
N#Cc1c(NC(=O)c2ccccc2)sc2c1CCCCC2 21.1%
N#Cc1c(NC(=O)C2CC2)sc2c1CCCCC2 28.1%
CC(=O)Nc1sc2c(c1C#N)CCCCC2 -1.44%
CC1CCc2c(sc(NC(=O)c3ccccc3C(=O)O)c2C#N)C1 (stereo not given) 1.93%
O=C(Nc1ccccc1NS(=O)(=O)c1ccc(F)cc1)C1CCC1 6.59%
COc1ccc(-c2cn(-c3ccc(SC(F)F)cc3)c3[n+]2CCC3)cc1OC -11.9%
O=C(CCN1C(=O)c2ccccc2C1=O)Nc1cccnc1 11.6%
N#Cc1c(-c2ccccc2)ccnc1N1CCOCC1 0.41%
CCCCC(=O)NC(c1ccc(OC)c(OC)c1)c1c(O)ccc2ccccc12 (stereo not given) 5.73%
C=CCNC(=S)Nc1cccc(N)c1 2.22%
Cc1cccc(NC(=O)Cn2nc([N+](=O)[O-])c(Br)c2C)n1 -0.63%
CCCn1c(/N=C/c2c[nH]c3ccccc23)nc2ccccc21 0.08%
CN(CCC#N)C(=O)COC(=O)/C=C/c1ccc2c(c1)OCO2 2.65%
COc1ccc(C2=CC3=C(Br)C(=O)C(C)(OC(=O)C4CCCC4)C(=O)C3=CO2)cc1 (stereo not given) 22.1%
Cc1sc(NC(=O)C2CCCC2)c(C#N)c1C 3.61%
CCOC(=O)c1c(NC(=O)C2CC(Cl)=CCC2C(=O)O)sc2c1CC(C)(C)OC2 (stereo not given) 42.4%
CC(=O)Nc1sc2c(c1C#N)CCC2 -2.63%
Cc1sc(NC(=O)C2CCCO2)c(C#N)c1C (stereo not given) 5.77%
CC1(C)Cc2c(sc(NC(=O)Cc3ccccc3)c2C#N)CO1 20.3%
CC(=O)Nc1sc2c(c1C#N)CCCC2 -9.07%
Cn1nnnc1SCC(=O)Nc1cccc(S(=O)(=O)N2CCCC2)c1 -2.95%
O=C(Nc1nnc(SCc2ccccc2F)s1)c1ccco1 8.78%
Cc1ccc(NC(=O)Nc2cccc(Cl)c2)c(C(=O)O)c1 -7.94%
COc1ccc(C)cc1NC(=O)CN1C(=O)c2ccccc2S1(=O)=O 11.2%
COc1ccc(OC)c(NC(=O)CN2C(=O)c3ccccc3S2(=O)=O)c1 23.2%
CCC(C)NC(=O)c1ccccc1NC(=O)CN1C(=O)c2ccccc2S1(=O)=O (stereo not given) -2.81%
CCOC(=O)c1ccccc1NC(=O)CN1C(=O)c2ccccc2S1(=O)=O -15.2%
C/C(=N\NC(=O)c1cccc(S(=O)(=O)N2CCCC2)c1)c1cccs1 0.78%
O=C(CN1CCN(c2ncc(C(F)(F)F)cc2Cl)CC1)NC(=O)NCc1ccccc1 -3.07%
Cn1c2c(c(=O)n3ncnc13)CCCC2 -2.57%
CCOc1ccc(NC(=O)CSc2nnc(CCNC(=O)c3ccc(OC)cc3)n2C)cc1 23.6%
O=C(COC(=O)c1cccnc1)Nc1ccccc1 2.57%
CCn1nnnc1SCC(=O)Nc1ccc(OC)cc1 3.82%
Cc1ccc(NC(=O)COC(=O)c2cccnc2)cc1 25.2%
O=C(O)Cn1nnnc1SCC(=O)Nc1ccccc1F 18.7%
O=C(O)CCC(=O)Nc1ccc(OCC(=O)O)cc1 -3.01%
Cc1ccc(OCCCC(=O)Nc2ccc(Br)cc2)cc1 -1.62%
CCn1c(CCNC(=O)c2ccc(OC)cc2)nnc1SCC(=O)Nc1ccccc1F 1.93%
Cc1ccccc1NC(=O)NCc1ccc2c(c1)OCO2 5.21%
O=C(c1cnsn1)N1CCN(c2ccccn2)CC1 -4.02%
Cc1nc(C(=O)O)nn1-c1ccc([N+](=O)[O-])cc1 0.22%
COc1cccc([C@@H]2Oc3ccc(OC)cc3C(=O)[C@H]2OC(=O)N[C@H](C)C2CCCCC2)c1 -23.2%
O=[N+]([O-])c1ccc2c(c1)/C(=N\O)c1ccccc1-2 2.49%
CN1CCN(c2ccc(C(CC(N)=O)NC(=O)Cc3ccc(Br)cc3)cc2[N+](=O)[O-])CC1 (stereo not given) 5.26%
O=C(N/N=C\c1ccc2c(c1)OCO2)c1ccco1 26.4%
CCCc1nnc(SCC(=O)Nc2ccc(OCC)cc2)n1N 30.4%
CCOc1ccc(OCC)c(NC(=O)CSCC(=O)O)c1 2.8%
CCCCOc1ccc(C(=O)O)cc1 23.4%
Nn1cnnc1SCC(=O)Nc1ccc(C2CCCCC2)cc1 -2.76%
CCCCOc1ccc(CC(=O)NCC(=O)O)cc1 4.31%
CCOc1ccc(NC(=O)CCC(=O)O)cc1 18%
O=C(CSCCO)Nc1ccc(C2CCCCC2)cc1 6.11%
CCn1nnnc1SCC(=O)Nc1ccc(OCc2ccccc2)cc1 4.99%
O=C(Nc1nc2ccsc2c(=O)s1)c1ccco1 2.03%
COc1cc(/C=N/NC(=O)c2ccccc2Cl)ccc1Oc1ccc([N+](=O)[O-])cn1 3.71%
COC(=O)c1ccccc1NC(=O)c1ccccc1N(C)S(=O)(=O)c1ccccc1 -2.99%
CCN(C(=O)CCc1nc(-c2ccc(OC)cc2)no1)c1cc(OC)ccc1OC -5.65%
Cc1ccc(S(=O)(=O)N(C)CC(=O)OCC(=O)NC(c2ccccc2)c2ccccc2)cc1 11.4%
Cc1ccc(-c2ccc(/C=N/NC(=O)c3ccccc3O)o2)cc1 3.44%
